Structures can show the parent of a compound that is named as a salt.
Legend:
U-2932 [1] = experiment: growth inhibition by drug alone (1 - RLU/untreated control) (fraction); higher = stronger inhibition; settings: 177Lu-lilotomab satetraxetan 0 ug/ml
Procedure, shortened: (§1)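 Plates pre-printed with the Selleck Cambridge Cancer Compound library at 10/100 nM (RIVA) or 10/1,000 nM (U-2932) received 3,000 cells/well. These cells had been washed after 18 h untreated or with a radiolabelled anti-CD37 antibody conjugate (~600 MBq/mg; 0.5 µg/ml RIVA, 1 µg/ml U-2932). Growth inhibition was obtained from RealTime-Glo luminescence in relation to untreated no-drug wells. Each daily read from day 3, taken after 1 h at 37°C, was converted as 1 − RLU/mean of 48 such wells per plate.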

RIVA [2] = experiment: as above; settings: 177Lu-lilotomab satetraxetan 0 ug/ml
Procedure, shortened: as §1

U-2932 [3] = experiment: growth inhibition by drug plus 177Lu-lilotomab satetraxetan (1 - RLU/untreated control) (fraction); higher = stronger inhibition; settings: 177Lu-lilotomab satetraxetan 1 ug/ml
Procedure, shortened: as §1

RIVA [4] = experiment: as above; settings: 177Lu-lilotomab satetraxetan 0.5 ug/ml
Procedure, shortened: as §1

| Structure (SMILES) | growth inhibition by drug alone (U-2932 [1]; 10 nM, time (day): 3) | growth inhibition by drug alone (U-2932 [1]; 10 nM, time (day): 4) | growth inhibition by drug alone (U-2932 [1]; 10 nM, time (day): 5) | growth inhibition by drug alone (U-2932 [1]; 10 nM, time (day): 6) | growth inhibition by drug alone (U-2932 [1]; 1000 nM, time (day): 3) | growth inhibition by drug alone (U-2932 [1]; 1000 nM, time (day): 4) | growth inhibition by drug alone (U-2932 [1]; 1000 nM, time (day): 5) | growth inhibition by drug alone (U-2932 [1]; 1000 nM, time (day): 6) | growth inhibition by drug alone (RIVA [2]; 10 nM, time (day): 3) | growth inhibition by drug alone (RIVA [2]; 10 nM, time (day): 4) | growth inhibition by drug alone (RIVA [2]; 10 nM, time (day): 5) | growth inhibition by drug alone (RIVA [2]; 10 nM, time (day): 6) | growth inhibition by drug alone (RIVA [2]; 100 nM, time (day): 3) | growth inhibition by drug alone (RIVA [2]; 100 nM, time (day): 4) | growth inhibition by drug alone (RIVA [2]; 100 nM, time (day): 5) | growth inhibition by drug alone (RIVA [2]; 100 nM, time (day): 6) | growth inhibition by drug plus 177Lu-lilotomab satetraxetan (U-2932 [3]; 10 nM, time (day): 3) | growth inhibition by drug plus 177Lu-lilotomab satetraxetan (U-2932 [3]; 10 nM, time (day): 4) | growth inhibition by drug plus 177Lu-lilotomab satetraxetan (U-2932 [3]; 10 nM, time (day): 5) | growth inhibition by drug plus 177Lu-lilotomab satetraxetan (U-2932 [3]; 10 nM, time (day): 6) | growth inhibition by drug plus 177Lu-lilotomab satetraxetan (U-2932 [3]; 1000 nM, time (day): 3) | growth inhibition by drug plus 177Lu-lilotomab satetraxetan (U-2932 [3]; 1000 nM, time (day): 4) | growth inhibition by drug plus 177Lu-lilotomab satetraxetan (U-2932 [3]; 1000 nM, time (day): 5) | growth inhibition by drug plus 177Lu-lilotomab satetraxetan (U-2932 [3]; 1000 nM, time (day): 6) | growth inhibition by drug plus 177Lu-lilotomab satetraxetan (RIVA [4]; 10 nM, time (day): 3) | growth inhibition by drug plus 177Lu-lilotomab satetraxetan (RIVA [4]; 10 nM, time (day): 4) | growth inhibition by drug plus 177Lu-lilotomab satetraxetan (RIVA [4]; 10 nM, time (day): 5) | growth inhibition by drug plus 177Lu-lilotomab satetraxetan (RIVA [4]; 10 nM, time (day): 6) | growth inhibition by drug plus 177Lu-lilotomab satetraxetan (RIVA [4]; 100 nM, time (day): 3) | growth inhibition by drug plus 177Lu-lilotomab satetraxetan (RIVA [4]; 100 nM, time (day): 4) | growth inhibition by drug plus 177Lu-lilotomab satetraxetan (RIVA [4]; 100 nM, time (day): 5) | growth inhibition by drug plus 177Lu-lilotomab satetraxetan (RIVA [4]; 100 nM, time (day): 6) |
| --- | --- | --- | --- | --- | --- | --- | --- | --- | --- | --- | --- | --- | --- | --- | --- | --- | --- | --- | --- | --- | --- | --- | --- | --- | --- | --- | --- | --- | --- | --- | --- | --- |
| CN(C)Cc1ccc(-c2nc3cccc4c3n2CCNC4=O)cc1 | 0.121 | 0.0696 | -0.0285 | -0.000931 | 0.038 | 0.056 | -0.00883 | -0.203 | -0.0131 | 0.0265 | -0.0439 | -0.223 | -0.0162 | 0.0398 | 0.00266 | -0.0877 | 0.00803 | 0.0491 | 0.0539 | 0.0786 | 0.0336 | 0.127 | 0.116 | 0.183 |  |  |  |  |  |  |  |  |
| O=C(c1ccc(OCCN2CCCCC2)cc1)c1c(-c2ccc(O)cc2)sc2cc(O)ccc12 [Evista (Raloxifene Hydrochloride)] | 0.0697 | 0.04 | -0.0859 | -0.131 | -0.0629 | -0.0257 | -0.102 | -0.132 | 0.0573 | -0.0405 | -0.151 | -0.472 | -0.0542 | -0.0819 | -0.167 | -0.432 | -0.0103 | 0.0219 | 0.0239 | 0.0818 | -0.103 | 0.0136 | -0.0473 | -0.104 | 0.368 | 0.48 | 0.511 | 0.525 | 0.425 | 0.482 | 0.477 | 0.447 |
| COc1c(C)c2c(c(O)c1C/C=C(\C)CCC(=O)O)C(=O)OC2 [Mycophenolic (Mycophenolate)] | 0.183 | 0.162 | 0.104 | 0.147 | 0.779 | 0.83 | 0.78 | 0.716 | 0.102 | 0.108 | 0.06 | -0.0787 | 0.409 | 0.362 | 0.284 | 0.202 | 0.128 | 0.131 | 0.191 | 0.311 | 0.759 | 0.81 | 0.733 | 0.662 | 0.534 | 0.601 | 0.625 | 0.635 | 0.712 | 0.719 | 0.736 | 0.739 |
| CNNCc1ccc(C(=O)NC(C)C)cc1 [Procarbazine hydrochloride (Matulane)] | 0.123 | 0.0702 | -0.0853 | -0.113 | 0.0616 | 0.0673 | 0.00725 | -0.144 | 0.0732 | 0.0412 | 0.0155 | -0.0516 | -0.184 | -0.167 | -0.142 | -0.189 | 0.0466 | 0.103 | 0.15 | 0.195 | 0.0453 | 0.108 | 0.126 | 0.177 |  |  |  |  |  |  |  |  |
| O=C1c2ccccc2-c2nc3nonc3nc21 | 0.122 | 0.0829 | -0.0474 | -0.0365 | 0.144 | 0.236 | 0.193 | 0.28 | -0.0244 | -0.0693 | -0.283 | -0.811 | -0.571 | -0.488 | -0.554 | -0.831 | 0.0325 | 0.0601 | 0.0603 | 0.0121 | 0.496 | 0.527 | 0.536 | 0.582 |  |  |  |  |  |  |  |  |
| CC[C@@H]1C(=O)N(C)c2cnc(Nc3ccc(C(=O)N[C@H]4CC[C@H](N5CCN(CC6CC6)CC5)CC4)cc3OC)nc2N1C(C)C [BI6727 (Volasertib)] | 0.335 | 0.327 | 0.308 | 0.37 | 0.962 | 0.975 | 0.98 | 0.982 | 0.23 | 0.19 | 0.153 | 0.0282 | 0.943 | 0.962 | 0.969 | 0.971 | 0.255 | 0.307 | 0.34 | 0.465 | 0.917 | 0.946 | 0.965 | 0.977 |  |  |  |  |  |  |  |  |
| Cc1nn(-c2ccccc2)c(C)c1C=NN1CCN(Cc2ccccc2)CC1 | 0.0133 | 0.025 | 0.0751 | 0.189 | -0.168 | -0.0669 | -0.0956 | -0.16 | -0.144 | -0.164 | -0.201 | -0.467 | -0.163 | -0.151 | -0.201 | -0.307 | -0.0548 | -0.0219 | 0.00875 | 0.104 | -0.251 | -0.05 | -0.0247 | -0.0474 |  |  |  |  |  |  |  |  |
| CC(C)C[C@H](NC(=O)[C@@H](O)[C@H](N)Cc1ccccc1)C(=O)O [Ubenimex (Bestatin)] | 0.0863 | 0.0556 | -0.0551 | -0.108 | -0.043 | -0.0237 | -0.0577 | -0.0906 | 0.135 | 0.0658 | -0.0244 | -0.181 | 0.0407 | 0.0221 | 0.00426 | -0.114 | 0.0135 | 0.0451 | 0.0835 | 0.192 | -0.112 | -0.0121 | -0.00508 | 0.0506 | 0.428 | 0.535 | 0.552 | 0.573 | 0.504 | 0.54 | 0.554 | 0.541 |
| CN(C)c1nc(N(C)C)nc(N(C)C)n1 [Altretamine (Hexalen)] | -0.0883 | -0.0905 | -0.0583 | -0.058 | -0.122 | -0.0758 | -0.114 | 0.0216 | -0.25 | -0.257 | -0.29 | -0.318 | -0.545 | -0.424 | -0.488 | -0.694 | -0.146 | -0.0735 | -0.0141 | -0.0604 | -0.101 | -0.0503 | 0.00142 | 0.121 |  |  |  |  |  |  |  |  |

Reference: the supplement of paper PMC6897291
